Experimental data taken from PubChem BioAssay (NCI).
Values joined by “and” are separate entries in the source; they are usually repeats but may differ in a detail not shown here. Equal entries are not always repeated. Compounds without any hit were thinned out: in the full panel of roughly 79,000, 15% have a hit. Some structures have more than one record in an assay (separate samples or runs), and their calls can disagree. Active and inactive are the calls of the source. No stated cut-off is given here; in the data, active means growth inhibition above about 70%; inactive means the rest.

What was measured:
[1] = NCI Yeast Anticancer Drug Screen. Data for the rad50 strain (AID 155);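 further: 0% = growth of vehicle-only cultures of the same strain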; conditions: S. cerevisiae rad50 strain growth inhibition, stronger effect = higher value
In short: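 Growth of the mutant yeast was measured after compound exposure and referenced to vehicle-treated cultures.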

[2] = NCI Yeast Anticancer Drug Screen. Data for the mec2-1 strain (AID 157); conditions: S. cerevisiae mec2-1 strain, stronger effect = higher value
In short: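 mec2-1 yeast strain, carrying an alteration in DNA damage repair or cell cycle control, was exposed to compounds; growth inhibition was measured relative to vehicle-treated controls.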

[3] = NCI Yeast Anticancer Drug Screen. Data for the sgs1 mgt1 strain (AID 161);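 further: 0% = growth of cultures given vehicle only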; conditions: S. cerevisiae sgs1 mgt1 strain, stronger effect = higher value
In short: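 Yeast cells carrying a defined DNA-repair defect were exposed to test compounds. Growth inhibition was measured relative to vehicle-treated controls.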

[4] = NCI Yeast Anticancer Drug Screen. Data for the cln2 rad14 strain (AID 165);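 further: 0% = growth equal to vehicle treated cultures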; conditions: S. cerevisiae cln2 rad14 strain, stronger effect = higher value
In short: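 Yeast carrying cln2 and rad14 alterations (cell cycle control and DNA damage repair) were exposed to compounds. Growth inhibition was measured against vehicle-treated controls.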

[5] = NCI Yeast Anticancer Drug Screen. Data for the bub3 strain (AID 167); conditions: S. cerevisiae bub3 mutant strain, stronger effect = higher value
In short: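 Whole-cell yeast assay. The mutant strain was incubated with compounds, and growth inhibition was determined by comparison with vehicle-treated cells.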

[6] = NCI Yeast Anticancer Drug Screen. Data for the mlh1 rad18 strain (AID 175); conditions: S. cerevisiae mlh1 rad18 strain growth inhibition, stronger effect = higher value
In short: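 Growth inhibition of the yeast strain was measured after compound exposure and expressed relative to vehicle-treated controls. The strain carries defined defects in DNA damage repair.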

[7] = at 5.0 µM (retest, dose inferred, filed as 0.5)
[8] = at 50.0 µM (retest, dose inferred, filed as 5.0)

Measured: growth inhibition

OC1CN(Cc2ccccc2)C[C@@H]1O (stereo partly specified)
active: [1]; [8] 99% | [2]; [8] 99% | [3]; [8] 99% | [4]; [8] 93% | [5]; [8] 99% | [6]; [8] 99%
inactive: [1]; [7] 8% | [1]; at 50.0 µM 23% | [2]; [7] 11% | [2]; at 50.0 µM -7.9% | [3]; [7] 10% | [3]; at 50.0 µM -4.5% | [4]; [7] 17% | [4]; at 50.0 µM 59.6% | [5]; [7] 11% | [5]; at 50.0 µM -0.5% | [6]; [7] 25% | [6]; at 50.0 µM 36.8%

CCCCCCCCCCCCCCCCCCOCC(COP(=O)([O-])OCC[N+](C)(C)C)OC (stereo unspecified)
91.5% (active) and -31.4% (inactive): [3]; at 50.0 µM
91.4% (active) and -4.35% (inactive): [2]; at 50.0 µM
inactive: [1]; [7] -16% | [1]; [8] -9% | [2]; [7] -4% | [2]; [8] -28% | [3]; [7] -13% | [3]; [8] -14% | [4]; [7] -1% | [4]; [8] -46% | [5]; [7] -16% | [5]; [8] -28% | [6]; [7] -59% | [6]; [8] -88% | [6]; at 50.0 µM -1.25% and -47%
90.5% (active) and -7.55% (inactive): [5]; at 50.0 µM
88.2% (active) and 9.5% (inactive): [4]; at 50.0 µM
90% (active) and 20.7% (inactive): [1]; at 50.0 µM

Nc1c(C(=O)O)ccc(C(=O)O)c1C(=O)O
inactive: [1]; [7] -131% | [1]; [8] -173% | [1]; at 50.0 µM -5.95% and 2.45% | [2]; [7] -50% | [2]; [8] -53% | [2]; at 50.0 µM 14.1% and -1% | [3]; [7] -54% | [3]; [8] -67% | [3]; at 50.0 µM 25% and 3.8% | [4]; [7] -56% | [4]; [8] -60% | [4]; at 50.0 µM 3.75% and -23.4% | [5]; [7] -65% | [5]; [8] -79% | [5]; at 50.0 µM -2.6% and -5.8% | [6]; [7] -113% | [6]; [8] -123% | [6]; at 50.0 µM 33.5% and -12.9%

C=C(C)C(=O)Oc1ccc(N=Nc2ccccc2)ccc1=O
active: [1]; [8] 89% | [1]; at 50.0 µM 95.3% | [2]; [8] 93% | [2]; at 50.0 µM 81% | [3]; [8] 93% | [3]; at 50.0 µM 93% | [4]; [8] 77% | [5]; [8] 86% | [5]; at 50.0 µM 81.8% | [6]; [8] 96% | [6]; at 50.0 µM 94.5%
inactive: [1]; [7] 2% | [2]; [7] 5% | [3]; [7] 6% | [4]; [7] 4% | [4]; at 50.0 µM 59.9% | [5]; [7] -2% | [6]; [7] 12%

CN(C)CCCN=c1c2ccccc2n(O)c2cccc([N+](=O)[O-])c12
inactive: [1]; [7] 6% | [1]; [8] 2% | [2]; [7] 23% | [2]; [8] -4% | [2]; at 50.0 µM 26.8% | [3]; [7] 2% | [3]; [8] -1% | [3]; at 50.0 µM 46.9% | [4]; [7] 11% | [4]; [8] 8% | [4]; at 50.0 µM 22.4% | [5]; [7] 9% | [5]; [8] -10% | [5]; at 50.0 µM 45.4% | [6]; [7] 7% | [6]; [8] 6% | [6]; at 50.0 µM -31.7%
active: [1]; at 50.0 µM 72.5%

CC(=O)OCC(=O)[C@H]1CC[C@H]2[C@@H]3CC=C4C[C@@H](O)CC[C@]4(C)[C@H]3CC[C@]12C
active: [1]; [8] 91% | [1]; at 50.0 µM 89.8% | [2]; [8] 91% | [3]; [8] 94% | [4]; [8] 95% | [5]; [8] 91% | [6]; [8] 95% | [6]; at 50.0 µM 81.1%
inactive: [1]; [7] 54% | [2]; [7] 33% | [2]; at 50.0 µM -5.65% | [3]; [7] 60% | [3]; at 50.0 µM 48.5% | [4]; [7] 18% | [4]; at 50.0 µM 55.8% | [5]; [7] 23% | [5]; at 50.0 µM -17.4% | [6]; [7] 65%

O=C1C=CC(=O)C(C2OC(=O)C(Br)=C2Br)=C1 (stereo unspecified)
inactive: [1]; [7] -14% | [1]; [8] 18% | [1]; at 50.0 µM 6.95% | [2]; [7] -21% | [2]; [8] -17% | [2]; at 50.0 µM 5.5% | [3]; [7] -18% | [3]; [8] -1% | [3]; at 50.0 µM -3.45% | [4]; [7] -10% | [4]; [8] -10% | [4]; at 50.0 µM -17.7% | [5]; [7] -9% | [5]; [8] 7% | [5]; at 50.0 µM 13.6% | [6]; [7] -25% | [6]; [8] 46% | [6]; at 50.0 µM 12.4%
